Assay results taken from PubChem BioAssay (EPA / NIEHS).
Results filed as inconclusive are left out. Calls of active or inactive are those of the source. Rule for the calls: active = hit-call score of the fitted dose curve at least 0.9, where 1 is the maximum; inconclusive = response in the unintended direction; inactive = score below 0.9.

Each compound was assayed against Cellular tumor antigen p53 (Homo sapiens) (UniProt P04637) (assay: TOX21_p53_BLA_p5_ratio: Tox21 HCT-116 p53 Agonism Beta-lactamase Assay, Ratio, Phase 5 (AID 2283599)).
From the text: TOX21_p53_BLA_p5 is a cell-based, single-readout assay that uses HCT116, a human intestinal cell line, […] in a 1536-well plate.TOX21_p53_BLA_p5_ratio is an assay readout measuring reporter gene via receptor activity and designed using inducible reporter (beta lactamase induction) detected with GAL4 b-lactamase reporter gene. The signal is derived from the ratio of cleaved (ch2) to uncleaved (ch1) reporter gene substrate used as the measure of target activity.Data from the assay component TOX21_p53_BLA_p5_ratio was analyzed into 1 assay endpoint. This assay endpoint, TOX21_p53_BLA_p5_ratio, was analyzed in the positive analysis fitting direction relative to DMSO as the negative control and baseline of activity. Using a type of inducible reporter, gain-of-signal activity can be used to understand changes in the reporter gene as they relate to the gene TP53. Furthermore, this assay endpoint can be referred to as a primary readout, because this assay has produced multiple assay endpoints and this ratio serves a reporter gene function to understand target activity. To generalize the intended target to other relatable targets, this assay endpoint is annotated to the DNA binding intended target family, where the subfamily is tumor suppressor.
Thawing Method: Place 14 mL of pre-warmed thaw medium into a 15 mL of conical tub. Remove the vial of cells to be thawed from liquid nitrogen and thaw rapidly by placing at 37C in a water bath with gentle agitation for 1-2 minutes. Decontaminate the vial by wiping with 70% ethanol before opening in a biological safety cabinet. Transfer the vial contents drop-wise into 14 mL of thaw medium in a sterile 15-mL conical tub. Centrifuge cells at 900 rpm for 4 minutes and resuspend in thaw medium. Transfer contents to the T75 tissue culture flask containing Thaw Medium and place flask in a humidified 37C/5% CO2 incubator. Switch to growth medium at first passage.Propagation Method: Aspirate medium, rinse once in DPBS, add 0.25% Trypsin/EDTA and swirl to coat the cell evenly. Add an equal volume of Growth Medium to inactivate Trypsin after 2-3 minutes incubation at 37C. Centrifuge cells at 900 rpm for 4 minutes and resuspend in growth medium. Cell should be passage or fed at least twice a week.Assay Protocol: Harvest cells from culture in growth medium and resuspend in assay medium. 2.2 Dispense 4000 cells/5 uL/well into 1536-well black/clear bottom plates using a Multidrop dispenser. After the cells were incubated at 37C for 5 hours, 23 nL of compounds dissolved in DMSO were transferred to the assay plate by a PinTool resulting in a 217-fold dilution. Incubate the plates for 16 hours at 37C, 5% CO2. Add 1 uL of 6X LiveBLAzer FRET B/G (CCF4-AM) Substrate Mixture to each well using a BioRAPTR dispenser and incubate the plates at room temperature for 2 hours. Measure fluorescence intensity at 460 and 530 nm emission and 405 nm excitation by an Envision detector. Data is expressed as the ratio of 460nm/530nm emissions. Add 4 uL of Cell-titer Glo to each well using BioRAPTR and incubate the plates at room temperature for 2 hours. Measure fluorescence intensity by a VewLux plate reader.

Sequence of Cellular tumor antigen p53 (Homo sapiens) (P04637 whole entry, looked up, the tested form may be a part): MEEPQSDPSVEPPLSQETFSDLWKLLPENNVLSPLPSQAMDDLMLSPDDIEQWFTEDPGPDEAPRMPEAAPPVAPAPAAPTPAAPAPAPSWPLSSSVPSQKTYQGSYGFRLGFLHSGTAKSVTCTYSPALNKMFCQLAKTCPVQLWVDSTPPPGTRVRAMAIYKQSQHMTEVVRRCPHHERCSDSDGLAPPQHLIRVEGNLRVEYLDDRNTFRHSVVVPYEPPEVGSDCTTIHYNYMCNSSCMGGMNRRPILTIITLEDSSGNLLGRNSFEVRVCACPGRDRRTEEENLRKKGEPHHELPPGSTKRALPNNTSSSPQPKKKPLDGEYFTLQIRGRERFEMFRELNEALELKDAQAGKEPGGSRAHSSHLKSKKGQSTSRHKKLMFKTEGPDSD

Structure (SMILES) | outcome | AC50
CCCCCCCCCC | inactive | –
CC(C)c1nnc2ccc(-c3ocnc3-c3cc(F)ccc3F)cn12 | inactive | –
OCc1c[nH]c2ccccc12 | inactive | –
S=P(N1CC1)(N1CC1)N1CC1 | inactive | –
O=C(O)c1ccc2c(c1)nc(C(=O)NC1CCN(C3CC3)CC1)n2Cc1cc(-c2ccc(Cl)s2)on1 | inactive | –
Cc1cccc(O)c1C | inactive | –
CCCCN1C(=O)[C@@H]([C@H](O)C2CCCCC2)NC(=O)C12CCN(Cc1ccc(Oc3ccc(C(=O)O)cc3)cc1)CC2 | – | 63.7 µM (active)
OC(Cn1cncn1)(Cn1cncn1)c1ccc(F)cc1F | inactive | –
c1ccc(C(O[C@@H]2CCCN(CCc3ccc4c(c3)OCO4)C2)c2ccccc2)cc1 | inactive | –
O=C(O)c1cccc(C[C@@H]2COc3ccc(OCc4nc5cc(F)ccc5s4)cc3[C@@H]2O)c1 | inactive | –
CC1(C)C(=O)N(Cl)C(=O)N1Cl | inactive | –
NC(=O)NN=Cc1ccc([N+](=O)[O-])o1 | inactive | –
CCCCCCCCCCCCCCCCOS(=O)(=O)O | inactive | –
c1ccc2cc3ccccc3cc2c1 | inactive | –
CCCCCCCCN(C)C | inactive | –
CC(=O)c1ccccc1 | inactive | –
O=C(N[C@H](CO)[C@H](O)c1ccc([N+](=O)[O-])cc1)C(Cl)Cl | inactive | –
C=CN1CCCC1=O | inactive | –
CCCCCCCC/C=C\CCCCCCCC(=O)OC[C@@H](O)[C@H]1OC[C@H](O)[C@H]1O | inactive | –
Cn1c(=O)c2[nH]cnc2n(C)c1=O | inactive | –
CCOC(N)=O | inactive | –
O=S1(=O)CCCO1 | inactive | –
CCc1cccc(CC)c1N | inactive | –
OCCOCCOCCO | inactive | –
c1ccc2ncccc2c1 | inactive | –
CCn1nc(C)c2c1C(=O)NCC(c1ccc(O)cc1)=N2 | inactive | –
C[C@]12C=CC(=O)C=C1CC[C@H]1[C@@H]3C[C@@H](O)[C@](O)(C(=O)CO)[C@@]3(C)C[C@H](O)[C@@]12F | inactive | –
O=C1CN(N=Cc2ccc([N+](=O)[O-])o2)C(=O)N1 | inactive | –
OC(CCl)CCl | inactive | –
